# Measurements published in the supplement of paper PMC8728848.
# This excerpt belongs to a sample that is enriched for the strongest signals.
# Columns and labels:
# Test in all cases: glycan array binding signal (z-score within array); higher = stronger binding
# Conditions in all cases: glycan notation: IUPAC condensed, linker removed
# [1] = target: Fuc(a1-2)[Gal(a1-3)]Gal(b1-4)GlcNAc(b1-2)Man(a1-3)[Fuc(a1-2)[Gal(a1-3)]Gal(b1-4)GlcNAc(b1-2)Man(a1-6)]Man(b1-4)GlcNAc(b1-4)GlcNAc
# In short: (§1)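 The Consortium for Functional Glycomics database supplied 3228 glycan arrays, of which those lacking an available protein sequence were dropped. The binding signal, a within-array Z-score, was averaged across arrays of the same protein sequence and across linkers. Negative scores can be read as non-binding.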
# [2] = target: Fuc(a1-2)[Gal(a1-3)]Gal(b1-4)[Fuc(a1-3)]Glc
# In short: as §1
# [3] = target: Fuc(a1-2)[GalNAc(a1-3)]Gal(b1-4)[Fuc(a1-3)]GlcNAc(b1-3)GalNAc
# In short: as §1
# [4] = target: Fuc(a1-3)GlcNAc
# In short: as §1
# [5] = target: Gal(b1-3)GlcNAc(b1-3)Gal(b1-4)GlcNAc(b1-6)[Gal(b1-3)GlcNAc(b1-3)]Gal(b1-4)Glc
# In short: as §1
# [6] = target: Gal(b1-4)GlcNAc(b1-2)[Gal(b1-4)GlcNAc(b1-4)]Man(a1-3)[Gal(b1-4)GlcNAc(b1-2)[Gal(b1-4)GlcNAc(b1-6)]Man(a1-6)]Man(b1-4)GlcNAc(b1-4)GlcNAc
# In short: as §1
# [7] = target: Gal(b1-4)GlcNAc(b1-3)[Gal(b1-4)GlcNAc(b1-6)]GalNAc
# In short: as §1
# [8] = target: Gal(b1-4)GlcNAc(b1-3)[GlcNAc(b1-6)]Gal(b1-4)GlcNAc
# In short: as §1
# [9] = target: GalNAc(b1-3)GalNAc
# In short: as §1
# [10] = target: GlcNAc(a1-4)Gal(b1-4)GlcNAc(b1-3)Gal(b1-4)GlcNAc
# In short: as §1
# [11] = target: GlcNAc(b1-2)[GlcNAc(b1-4)]Man(a1-3)[GlcNAc(b1-2)Man(a1-6)]Man(b1-4)GlcNAc(b1-4)GlcNAc
# In short: as §1
# [12] = target: GlcNAc(b1-2)[GlcNAc(b1-6)]Man(a1-6)[GlcNAc(b1-2)Man(a1-3)]Man(b1-4)GlcNAc(b1-4)GlcNAc
# In short: as §1
# [13] = target: GlcNAc(b1-4)GlcNAc
# In short: as §1
# [14] = target: GlcNAc(b1-4)GlcNAc(b1-4)GlcNAc(b1-4)GlcNAc(b1-4)GlcNAc(b1-4)GlcNAc
# In short: as §1
# [15] = target: GlcNAc(b1-6)Gal(b1-4)GlcNAc
# In short: as §1
# [16] = target: GlcNAc6S(b1-3)Gal(b1-4)GlcNAc
# In short: as §1
# [17] = target: Kdn(a2-3)Gal(b1-4)Glc
# In short: as §1
# [18] = target: Man(a1-2)Man(a1-2)Man(a1-3)Man
# In short: as §1
# [19] = target: Man(a1-2)Man(a1-2)Man(a1-6)[Man(a1-3)]Man
# In short: as §1
# [20] = target: Man(a1-2)Man(a1-3)[Man(a1-2)Man(a1-6)]Man(a1-6)[Man(a1-2)Man(a1-2)Man(a1-3)]Man
# In short: as §1
# [21] = target: Man(a1-2)Man(a1-3)[Man(a1-2)Man(a1-6)]Man(a1-6)[Man(a1-2)Man(a1-2)Man(a1-3)]Man(b1-4)GlcNAc(b1-4)GlcNAc
# In short: as §1
# [22] = target: Man(a1-2)Man(a1-3)[Man(a1-6)]Man(a1-6)[Man(a1-2)Man(a1-3)]Man(b1-4)GlcNAc(b1-4)GlcNAc
# In short: as §1
# [23] = target: Man(a1-2)Man(a1-6)[Man(a1-3)]Man(a1-6)[Man(a1-2)Man(a1-2)Man(a1-3)]Man
# In short: as §1
# [24] = target: Man(a1-2)Man(a1-6)[Man(a1-3)]Man(a1-6)[Man(a1-2)Man(a1-2)Man(a1-3)]Man(b1-4)GlcNAc(b1-4)GlcNAc
# In short: as §1
# [25] = target: Man(a1-3)[Man(a1-6)]Man
# In short: as §1
# [26] = target: Man(a1-3)[Man(a1-6)]Man(a1-6)[Man(a1-2)Man(a1-3)]Man(b1-4)GlcNAc(b1-4)GlcNAc
# In short: as §1
# [27] = target: Neu5Ac(a2-3)Gal(b1-3)GlcNAc6S
# In short: as §1
# [28] = target: Neu5Ac(a2-3)Gal(b1-4)GlcNAc(b1-3)Gal(b1-4)GlcNAc
# In short: as §1
# [29] = target: Neu5Ac(a2-3)Gal(b1-4)[Fuc(a1-3)]GlcNAc
# In short: as §1
# [30] = target: Neu5Ac(a2-3)GalNAc
# In short: as §1
# [31] = target: Neu5Ac(a2-3)[GalNAc(b1-4)]Gal(b1-4)Glc
# In short: as §1
# [32] = target: Neu5Ac(a2-6)Gal(b1-4)GlcNAc(b1-3)Gal(b1-3)GlcNAc
# In short: as §1
# [33] = target: Neu5Ac(a2-6)Gal(b1-4)GlcNAc(b1-3)Gal(b1-4)GlcNAc
# In short: as §1
# [34] = target: Neu5Ac(a2-6)Gal(b1-4)GlcNAc(b1-3)Gal(b1-4)[Fuc(a1-3)]GlcNAc(b1-3)Gal(b1-4)[Fuc(a1-3)]GlcNAc
# In short: as §1
# [35] = target: Neu5Ac(a2-8)Neu5Ac(a2-3)[Gal(b1-3)GalNAc(b1-4)]Gal(b1-4)Glc
# In short: as §1
# [36] = target: Neu5Ac(a2-8)Neu5Ac(a2-8)Neu5Ac(a2-3)[GalNAc(b1-4)]Gal(b1-4)Glc
# In short: as §1
# [37] = target: Neu5Gc(a2-6)GalNAc
# In short: as §1
# [38] = target: Neu5Gc(b2-6)Gal(b1-4)GlcNAc
# In short: as §1
# [39] = target: Fuc(a1-2)[Gal(a1-3)]Gal(b1-4)GlcNAc
# In short: as §1
# [40] = target: Gal(a1-4)Gal(b1-4)GlcNAc
# In short: as §1
# [41] = target: Gal(b1-3)GalNAc(b1-4)Gal(b1-4)Glc
# In short: as §1
# [42] = target: Gal(b1-3)[Neu5Ac(a2-6)]GalNAc
# In short: as §1
# [43] = target: Gal(b1-4)GlcNAc(b1-3)Gal(b1-4)GlcNAc
# In short: as §1
# [44] = target: Gal3S(b1-4)GlcNAc
# In short: as §1
# [45] = target: GalNAc(a1-3)Gal
# In short: as §1
# [46] = target: GlcNAc(b1-3)Gal
# In short: as §1
# [47] = target: Kdn(a2-3)Gal(b1-4)GlcNAc
# In short: as §1
# [48] = target: Man(a1-2)Man(a1-3)[Man(a1-2)Man(a1-6)]Man(a1-6)[Man(a1-3)[Man(a1-6)]Man(a1-6)]Man(b1-4)GlcNAc(b1-4)GlcNAc
# In short: as §1
# [49] = target: Neu5Ac(a2-3)Gal(b1-3)[Neu5Ac(a2-3)Gal(b1-4)]GlcNAc
# In short: as §1
# [50] = target: Neu5Ac(a2-8)Neu5Ac
# In short: as §1
# [51] = target: Neu5Ac(a2-8)Neu5Ac(a2-3)[GalNAc(b1-4)]Gal(b1-4)Glc
# In short: as §1
# [52] = target: Neu5Gc(a2-3)Gal(b1-3)GlcNAc
# In short: as §1
binder,measurement,setting,value
"CVN (Nostoc ellipsosporum), P81180 (protein) LGKFSQTCYNSAIQGSVLTSTCERTNGGYNTSSIDLNSVIENVDGSLKWQPSNFIETCRNTQLAGSSELAAECKTRAQQFVSTKINLDDHIANIDGTLKYE",glycan array binding signal (z-score),[1],0.048
same,glycan array binding signal (z-score),[2],-0.107
same,glycan array binding signal (z-score),[3],0.522
same,glycan array binding signal (z-score),[4],-0.306
same,glycan array binding signal (z-score),[5],-0.301
same,glycan array binding signal (z-score),[6],5.21
same,glycan array binding signal (z-score),[7],-0.095
same,glycan array binding signal (z-score),[8],-0.306
same,glycan array binding signal (z-score),[9],-0.306
same,glycan array binding signal (z-score),[10],-0.203
same,glycan array binding signal (z-score),[11],0.024
same,glycan array binding signal (z-score),[12],-0.3
same,glycan array binding signal (z-score),[13],-0.301
same,glycan array binding signal (z-score),[14],-0.306
same,glycan array binding signal (z-score),[15],-0.302
same,glycan array binding signal (z-score),[16],-0.222
same,glycan array binding signal (z-score),[17],-0.296
same,glycan array binding signal (z-score),[18],5.16
same,glycan array binding signal (z-score),[19],5.83
same,glycan array binding signal (z-score),[20],7.15
same,glycan array binding signal (z-score),[21],5.21
same,glycan array binding signal (z-score),[22],5.58
same,glycan array binding signal (z-score),[23],7.23
same,glycan array binding signal (z-score),[24],6.39
same,glycan array binding signal (z-score),[25],-0.299
same,glycan array binding signal (z-score),[26],4.22
same,glycan array binding signal (z-score),[27],-0.304
same,glycan array binding signal (z-score),[28],-0.3
same,glycan array binding signal (z-score),[29],-0.268
same,glycan array binding signal (z-score),[30],-0.303
same,glycan array binding signal (z-score),[31],-0.305
same,glycan array binding signal (z-score),[32],-0.302
same,glycan array binding signal (z-score),[33],-0.284
same,glycan array binding signal (z-score),[34],0.537
same,glycan array binding signal (z-score),[35],-0.246
same,glycan array binding signal (z-score),[36],-0.237
same,glycan array binding signal (z-score),[37],-0.308
same,glycan array binding signal (z-score),[38],-0.306
"IRP60A (Homo sapiens), Q9UGN4 (protein) MWLPWALLLLWVPGCFALSKCRTVAGPVGGSLSVQCPYEKEHRTLNKYWCRPPQIFLCDKIVETKGSAGKRNGRVSIRDSPANLSFTVTLENLTEEDAGTYWCGVDTPWLRDFHDPVVEVEVSVFPASTSMTPASITAAKTSTITTAFPPVSSTTLFAVGATHSASIQEETEEVVNSQLPLLLSLLALLLLLLVGASLLAWRMFQKWIKAGDHSELSQNPKQAATQSELHYANLELLMWPLQEKPAPPREVEVEYSTVASPREELHYASVVFDSNTNRIAAQRPREEEPDSDYSVIRKT",glycan array binding signal (z-score),[39],-0.266
same,glycan array binding signal (z-score),[40],-0.116
same,glycan array binding signal (z-score),[41],-0.487
same,glycan array binding signal (z-score),[42],-0.296
same,glycan array binding signal (z-score),[43],-0.308
same,glycan array binding signal (z-score),[44],0.268
same,glycan array binding signal (z-score),[45],6.44
same,glycan array binding signal (z-score),[9],0.467
same,glycan array binding signal (z-score),[46],-0.069
same,glycan array binding signal (z-score),[47],-0.156
same,glycan array binding signal (z-score),[48],-0.396
same,glycan array binding signal (z-score),[24],-0.395
same,glycan array binding signal (z-score),[25],8.07
same,glycan array binding signal (z-score),[49],-0.378
same,glycan array binding signal (z-score),[50],5.86
same,glycan array binding signal (z-score),[51],-0.404
same,glycan array binding signal (z-score),[52],-0.502
